Experimental findings from PubChem BioAssay (NCATS) are described below.

Values without a mark were called inactive. Records with an inconclusive call do not appear. The source made the active and inactive calls. Unless noted, calls follow the shape of the dose curve; as a rule, active = well fitted curve in either direction with a large enough effect (not every such curve was filed as active); inconclusive = small, poorly fitted or top-dose-only effect, or another doubt; inactive = flat fitted curve, though single readings scatter.

In test [1] the target is Lysosomal acid glucosylceramidase (Homo sapiens) (UniProt P04062). Briefly: Glucocerebrosidase-p2 (AID 348; in the data active = potency below about 10 µM; also: potency is read from the fitted curve at half-maximal effect). To be noted: purified GBA, blue fluorogenic substrate, 40 min. The gist of the method: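 Normal human glucocerebrosidase (0.2 nM) with blue fluorogenic substrate (80 uM final) in citrate/phosphate pH 5.9 with 10mM sodium taurocholate, 0.01% tween-20; 40 min RT, NaOH/glycine stop; fluorescence Ex 365/Em 440; AC50 from a titration from 0.6 nM upwards.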
Sequence of Lysosomal acid glucosylceramidase (Homo sapiens) (P04062 whole entry, looked up): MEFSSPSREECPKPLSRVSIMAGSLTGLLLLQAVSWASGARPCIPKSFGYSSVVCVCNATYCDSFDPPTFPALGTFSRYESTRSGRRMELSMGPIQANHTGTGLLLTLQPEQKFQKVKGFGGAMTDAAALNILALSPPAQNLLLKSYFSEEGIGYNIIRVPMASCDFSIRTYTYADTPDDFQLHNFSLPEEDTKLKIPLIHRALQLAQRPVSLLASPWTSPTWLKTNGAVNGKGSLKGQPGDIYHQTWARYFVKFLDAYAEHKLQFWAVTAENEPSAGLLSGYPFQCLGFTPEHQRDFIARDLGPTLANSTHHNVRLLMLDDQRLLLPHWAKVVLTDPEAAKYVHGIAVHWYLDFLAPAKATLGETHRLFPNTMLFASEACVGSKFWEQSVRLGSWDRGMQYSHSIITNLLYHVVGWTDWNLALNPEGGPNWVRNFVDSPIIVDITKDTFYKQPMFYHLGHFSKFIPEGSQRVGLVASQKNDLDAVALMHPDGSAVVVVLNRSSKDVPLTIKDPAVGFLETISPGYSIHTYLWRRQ

A short description of test [2]: AP1 Signaling Pathway (AID 357).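 Also: ME-180 reporter cells stimulated with EGF at its EC50 level; % is scaled to controls: 0 for no effect and ±100 for the full control effect.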 Conditions: ME-180 AP-1-bla reporter, EGF-induced, beta-lactamase ratio, 5 h; at 7.69 µM (top of the series) unless noted. The essentials: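 Titration-series screen for positive or negative modulators of EC50 EGF-induced signaling in ME-180 cells carrying an AP-1-driven beta-lactamase reporter. After 5 hours at 37 degrees Celsius, CCF4 460nm/530nm emission ratio gave %Activity; AC50 values derived.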

Test [3] is described as follows: Stat Signaling Pathway (AID 446).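 Also: ME-180 cervical cancer cells given 40 pM IL-6 alongside compound; SIE-controlled beta-lactamase reporter measured as 460/530 nm FRET emission ratio; % is scaled to controls: 0 for no effect and ±100 for the full control effect.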 Conditions: ME-180 SIE beta-lactamase reporter, IL-6 stimulated, 5 h; at 7.69 µM (top of the series) unless noted. The essentials: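 FRET read-out (405 nm excitation, 460/530 nm emission) of a beta-lactamase reporter under a STAT-inducible element in ME-180 cervical carcinoma cells. Cells with compound receive 40 pM IL-6 for 5 h. Values are normalised to AC90 stimulation and AC90 JAK-inhibitor controls.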

The target of test [4] is Glucocorticoid receptor (Homo sapiens) (UniProt P04150). Nature of the test: GR-EFC Redistribution (AID 451; calls by dose curve; also: potency is read from the fitted curve at half-maximal effect). Conditions: CHO-K1 GR-EFC translocation, beta-gal luminescence, 2 h. The essentials: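 CHO-K1 cells expressing nuclear EA and GR-ED fragments of b-gal; compounds titrated up to 46 uM final, 2 h at 37 C. GR nuclear translocation read as complemented b-gal luminescence after 1 h RT detection.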
Sequence of Glucocorticoid receptor (Homo sapiens) (P04150 whole entry, looked up, the tested form may be a part): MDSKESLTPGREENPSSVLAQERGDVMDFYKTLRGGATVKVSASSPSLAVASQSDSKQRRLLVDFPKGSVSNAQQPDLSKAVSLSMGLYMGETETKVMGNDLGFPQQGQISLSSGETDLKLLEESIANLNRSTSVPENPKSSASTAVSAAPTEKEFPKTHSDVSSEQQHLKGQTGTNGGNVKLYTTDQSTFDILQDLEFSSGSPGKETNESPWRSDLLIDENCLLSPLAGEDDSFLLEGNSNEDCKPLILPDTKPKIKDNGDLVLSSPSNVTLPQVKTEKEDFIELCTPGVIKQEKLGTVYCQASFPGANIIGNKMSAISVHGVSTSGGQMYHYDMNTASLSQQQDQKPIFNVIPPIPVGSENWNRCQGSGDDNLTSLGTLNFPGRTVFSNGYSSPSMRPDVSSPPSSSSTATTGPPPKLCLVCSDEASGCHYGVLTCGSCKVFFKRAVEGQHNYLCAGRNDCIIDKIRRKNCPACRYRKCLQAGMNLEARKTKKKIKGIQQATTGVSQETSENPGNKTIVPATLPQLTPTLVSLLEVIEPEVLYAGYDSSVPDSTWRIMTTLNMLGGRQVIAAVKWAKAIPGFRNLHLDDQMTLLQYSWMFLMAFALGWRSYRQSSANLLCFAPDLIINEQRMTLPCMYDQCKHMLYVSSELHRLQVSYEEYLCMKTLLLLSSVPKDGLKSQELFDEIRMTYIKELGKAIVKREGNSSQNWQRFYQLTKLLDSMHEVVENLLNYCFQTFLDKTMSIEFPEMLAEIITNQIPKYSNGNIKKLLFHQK

Test [5] has as its target Mitogen-activated protein kinase 10 (Mus musculus) (UniProt Q61831). Nature of the test: JNK3 AlphaScreen Assay (AID 530).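 Also: kinase came from lysate of stimulated human HepG2 cells; signal reports phosphorylation of biotinylated GST-cJun 1-79 at Ser73 with 10 µM ATP; % is scaled to controls: 0 for no effect and ±100 for the full control effect.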 Conditions: JNK3 lysate, c-Jun phosphorylation; series mostly up to 57.1 µM. The gist of the method: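 HepG2 lysate (IL-1b/TNFa pre-activated) + biotin-GST-cJun 1-79 + anti-pSer73 cJun; cpd titration, 15 min RT; ATP 10 uM start; Tris pH 7.6, MgCl2, DTT, vanadate; beads in EDTA buffer; AlphaScreen.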
In general terms: In Alpha technology, singlet oxygen from a donor bead excites a nearby acceptor bead.

Test [6] deals with 3',5'-cyclic-AMP phosphodiesterase 4B (Homo sapiens) (UniProt Q07343). Nature of the test: qHTS Assay for Inhibitors of PDE-IV (AID 607; active = well fitted activation curve with a large enough effect in the main read-out, with a control signal flat, not every such curve was filed as active; also: % of control where 0% means no effect). To be noted: HEK293 ACTOne CNG channel cells, membrane potential fluorescence; series mostly up to 22.9 µM. The gist of the method: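 Cell-based read-out of cAMP via a modified cyclic nucleotide-gated channel and membrane potential dye (535/590 nm) in HEK293 cells expressing PDE4 endogenously. Compounds tested up to 22.9 uM final; 100 uM RO 20-1724 reference.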
Sequence of 3',5'-cyclic-AMP phosphodiesterase 4B (Homo sapiens) (Q07343 whole entry, looked up): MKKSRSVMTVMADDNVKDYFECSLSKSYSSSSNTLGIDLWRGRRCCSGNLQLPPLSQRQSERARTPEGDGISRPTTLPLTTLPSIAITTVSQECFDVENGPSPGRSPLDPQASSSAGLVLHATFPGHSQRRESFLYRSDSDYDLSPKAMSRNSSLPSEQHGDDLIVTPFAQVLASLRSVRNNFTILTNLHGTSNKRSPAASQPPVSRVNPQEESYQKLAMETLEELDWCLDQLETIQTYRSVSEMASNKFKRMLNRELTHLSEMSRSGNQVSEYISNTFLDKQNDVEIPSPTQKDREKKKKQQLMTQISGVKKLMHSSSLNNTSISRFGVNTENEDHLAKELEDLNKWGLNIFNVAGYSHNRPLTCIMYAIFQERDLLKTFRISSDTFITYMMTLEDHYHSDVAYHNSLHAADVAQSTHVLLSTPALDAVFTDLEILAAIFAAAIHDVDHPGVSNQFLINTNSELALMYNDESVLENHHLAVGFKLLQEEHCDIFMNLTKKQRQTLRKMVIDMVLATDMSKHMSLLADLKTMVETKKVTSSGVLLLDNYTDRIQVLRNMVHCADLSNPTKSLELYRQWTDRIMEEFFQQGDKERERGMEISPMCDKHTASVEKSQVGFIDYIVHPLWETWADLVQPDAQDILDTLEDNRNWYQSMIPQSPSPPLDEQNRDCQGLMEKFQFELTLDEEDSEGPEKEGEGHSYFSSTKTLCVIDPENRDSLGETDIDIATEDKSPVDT

Test [7] in a line: Primary qHTS for small molecule stabilizers of the endoplasmic reticulum resident proteome: Secreted ER Calcium Modulated Protein (SERCaMP) assay (AID 1508630; active = well fitted curve in the direction sought with a large enough effect; an effect the other way counts as inactive or inconclusive; also: % is scaled to controls: 0 for no effect and ±100 for the full control effect). Conditions: SH-SY5Y GLuc-SERCaMP (Gaussia luciferase released on ER calcium loss) secretion, thapsigargin, luminescence; series mostly up to 38.4 µM. The gist of the method: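 The SH-SY5Y reporter protocol was run at 3 concentrations up to 38.3 uM (primary) or 11 concentrations (follow-up): 16 h compound, 100 nM thapsigargin for 4 h, then extracellular luciferase luminescence.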
(In general: In qHTS, concentration-response curves come from the screen itself.)

For test [8], the target named is Cytochrome P450 3A4 (Homo sapiens) (UniProt P08684). Nature of the test: qHTS Assay for Inhibitors and Substrates of Cytochrome P450 3A4 (AID 884; active = well fitted curve in the direction sought with a large enough effect; an effect the other way counts as inactive or inconclusive; also: % is scaled to controls: 0 for no effect and ±100 for the full control effect; nearly all actives have a fitted effect of over 50% in size). Conditions: recombinant CYP3A4, Luciferin-PPXE luminescence; series mostly up to 57.1 µM. The essentials: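 Luminescent readout of luciferin produced by CYP3A4 (20 nM) dealkylation of Luciferin-PPXE, 25 uM (its KM). NADPH-driven reaction ran 60 min at RT after 10 min compound preincubation; data scaled to 57 uM ketoconazole as 100% inhibition.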
Sequence of Cytochrome P450 3A4 (Homo sapiens) (P08684 whole entry, looked up): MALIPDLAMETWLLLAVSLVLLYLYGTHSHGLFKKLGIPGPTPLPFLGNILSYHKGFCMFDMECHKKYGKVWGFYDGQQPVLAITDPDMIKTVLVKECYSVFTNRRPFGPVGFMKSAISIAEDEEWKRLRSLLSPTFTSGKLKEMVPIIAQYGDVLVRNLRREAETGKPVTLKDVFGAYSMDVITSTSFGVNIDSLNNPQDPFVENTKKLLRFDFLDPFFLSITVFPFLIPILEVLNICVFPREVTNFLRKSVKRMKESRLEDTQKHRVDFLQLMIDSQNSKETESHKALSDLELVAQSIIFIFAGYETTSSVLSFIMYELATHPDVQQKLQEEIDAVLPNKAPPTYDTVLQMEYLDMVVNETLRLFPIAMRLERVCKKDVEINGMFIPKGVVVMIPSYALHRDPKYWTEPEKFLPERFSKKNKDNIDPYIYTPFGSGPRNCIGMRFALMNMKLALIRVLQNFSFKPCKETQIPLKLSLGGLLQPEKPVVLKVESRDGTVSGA

Test [9] can be described thus: NFAT Signaling Pathway (AID 444). Conditions: Jurkat NFAT-bla M1, carbachol, beta-lactamase ratio, 5 h; at 7.69 µM (top of the series) unless noted. The essentials:
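Jurkat cells with NFAT-driven β-lactamase reporter and co-expressed M1 receptor, stimulated with carbachol (final 1 uM, ~EC50), compound titration, 5 h at 37 °C. CCF4 loaded 1 h at RT; 460/530 nm ratio gave %activity and AC50.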

For test [10], the target named is Glucocorticoid receptor (Homo sapiens) (UniProt P04150). Briefly: GR-GFP Redistribution (AID 450;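 active = compounds whose dose series gives a full or clear partial fitted curve of increased nuclear translocation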; also: potency is read from the fitted curve at half-maximal effect). Conditions: U2OS GR-GFP nuclear translocation, laser cytometry, 2 h.
A short description of test [11]: Confirmation and Secondary Assay for Modulators of Hemoglobin Beta Chain Splicing at IVS2 654 locus (AID 910; active = well fitted curve in the direction sought with a large enough effect; an effect the other way counts as inactive or inconclusive;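 also: HeLa cells stably carrying EGFP split by mutant beta-globin IVS2-654 intron; % of control where 0% means no effect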). To be noted: HeLa EGFP-654 splicing reporter, GFP fluorescence, 48 h; series mostly up to 38.3 µM. The essentials: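 HeLa cells stably expressing EGFP interrupted by β-globin IVS2-654 intron, seeded overnight in Opti-MEM/2% FCS, then treated 2 days at 37 °C. Restored splicing read as total peak GFP intensity per well by laser scanning cytometry (488 nm excitation, 500–520 nm emission); 500 nM antisense PNA as control.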

Test [12] can be described thus: qHTS Assay for Identification of Small Molecule Agonists for Hypoxia Response Element Signaling Pathway (AID 914; active = well fitted activation curve with a large enough effect in the signal ratio, with a control signal flat, not every such curve was filed as active; the % refers to the signal ratio; also: % of control where 0% means no effect). To be noted: ME-180 (cervical carcinoma) HRE-bla reporter, beta-lactamase ratio, CoCl2, 17 h; activation: active compounds read high. The gist of the method: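 Compounds in a titration series were added to ME-180 reporter cells alongside an EC50 level of CoCl2. After 17 hours, beta-lactamase activity was read as the 460nm/530nm emission ratio of CCF4, giving AC50 values.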

A short description of test [13]: Confirmation and Secondary Assay for Modulators of Hemoglobin Beta Chain Splicing at IVS2 705 locus (AID 930; active = well fitted curve in the direction sought with a large enough effect; an effect the other way counts as inactive or inconclusive;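 also: HeLa cells stably expressing the EGFP-705 splicing reporter; GFP fluorescence per well restored by corrected splicing of the IVS2-705 intron in EGFP; % of control where 0% means no effect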). To be noted: HeLa EGFP-705 splicing reporter, GFP fluorescence, 48 h; series mostly up to 38.3 µM. The gist of the method:
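Assay measures total GFP intensity per well in HeLa EGFP-705 cells after 2 days with compound; mis-splicing normally truncates EGFP, so fluorescence indicates corrected splicing.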

The target of test [14] is Ubiquitin carboxyl-terminal hydrolase 1 (Homo sapiens) (UniProt O94782). Briefly: Inhibitors of USP1/UAF1: Pilot qHTS (AID 504865; active = well fitted curve in the direction sought with a large enough effect; an effect the other way counts as inactive or inconclusive; also: potency is read from the fitted curve at half-maximal effect; nearly all actives have a fitted effect of over 35% in size). Conditions: purified USP1/UAF1, Ub-rhodamine cleavage fluorescence; series mostly up to 54.9 µM. The gist of the method: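 Deubiquitinase activity followed as kinetic rhodamine fluorescence release from 150 nM Ub-Rho. 1 nM USP1/UAF1 with compound, after 15 min room-temperature preincubation, in HEPES pH 7.8 buffer containing TCEP, EDTA, BSA and Tween-20.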
Sequence of Ubiquitin carboxyl-terminal hydrolase 1 (Homo sapiens) (O94782 whole entry, looked up): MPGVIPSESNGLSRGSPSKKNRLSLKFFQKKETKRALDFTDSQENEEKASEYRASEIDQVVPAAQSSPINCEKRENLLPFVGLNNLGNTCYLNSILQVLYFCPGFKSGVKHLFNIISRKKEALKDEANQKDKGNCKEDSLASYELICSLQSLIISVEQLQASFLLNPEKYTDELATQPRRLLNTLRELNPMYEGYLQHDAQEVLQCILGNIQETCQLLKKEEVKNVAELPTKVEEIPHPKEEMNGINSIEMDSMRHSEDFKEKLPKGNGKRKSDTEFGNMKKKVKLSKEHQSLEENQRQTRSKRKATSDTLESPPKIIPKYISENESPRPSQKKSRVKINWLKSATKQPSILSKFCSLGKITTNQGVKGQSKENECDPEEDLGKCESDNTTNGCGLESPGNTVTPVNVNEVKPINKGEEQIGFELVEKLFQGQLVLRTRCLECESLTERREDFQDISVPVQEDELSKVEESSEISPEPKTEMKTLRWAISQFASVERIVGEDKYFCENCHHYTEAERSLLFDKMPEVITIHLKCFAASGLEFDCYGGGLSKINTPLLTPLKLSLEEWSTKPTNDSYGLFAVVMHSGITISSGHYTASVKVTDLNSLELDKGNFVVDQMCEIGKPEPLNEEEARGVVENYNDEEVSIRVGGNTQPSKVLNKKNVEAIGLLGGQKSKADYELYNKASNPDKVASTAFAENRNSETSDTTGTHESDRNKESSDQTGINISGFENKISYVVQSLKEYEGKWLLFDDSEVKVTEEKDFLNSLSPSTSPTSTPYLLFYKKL

For test [15], the target named is Cytochrome P450 3A4 (Homo sapiens) (UniProt P08684). Briefly: qHTS Assay for Activators of Cytochrome P450 3A4 (AID 885; active = well fitted curve in the direction sought with a large enough effect; an effect the other way counts as inactive or inconclusive; also: nearly all actives have a fitted effect of over 65% in size). To be noted: recombinant CYP3A4, Luciferin-PPXE luminescence, 60 min; series mostly up to 57.1 µM. The essentials:
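Luminescent readout of luciferin formed from 25 uM Luciferin-PPXE (KM level) by 20 nM CYP3A4 in 200 mM KPO4, with 60 min NADPH-driven reaction at room temperature after 10 min compound exposure. Ketoconazole (57 uM) defined 100% inhibition.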

On to `O=c1c(CCc2ccccc2)nc2cnc(Nc3ccccc3)nc2n1Cc1cccs1`, for which the values for the Potency in [1] and in test [4] were more than 11.4 µM and more than 46 µM, respectively. Also, in [2], the activity change, negative = inhibition was -26.7%. Besides, in [3], the activity, negative = inhibition is -23.5%. The Potency entry in test [5] and in test [6] was “inactive” each time. The result in test [7] was inactive.
On to `O=C(Oc1ccccc1)N1CCC2(CC1)CCN(c1ccccn1)CC2`, for which the Potency in test [1] was more than 11.4 µM; in test [4], more than 46 µM. In addition, the activity change, negative = inhibition in test [2] is -11.8%. The activity, negative = inhibition in test [3] is -7.33%. Also, the Potency result in test [5], in [6] and in test [8] was “inactive” in each case. For the same compound, the outcome in [7] was inactive.
Take `COCCn1c(=O)c(-c2ccc(OC)cc2)nc2cnc(Nc3ccccc3)nc21`: the results for the Potency in test [1], in [10] and in test [4] were more than 11.4 µM, more than 9.22 µM and more than 46 µM, respectively. Moreover, the activity change, negative = inhibition was 6.46% in test [2] and -9.78% in [9]. Moreover, the Potency entry in test [5] and in test [6] was “inactive” throughout. Further, in [7], the result was inactive.
For the compound `N#Cc1ccc(CN2CCC3(CC2)CCN(C(=O)c2cnccn2)CC3)cc1`, the Potency in [1] is more than 11.4 µM; in test [4], more than 46 µM. Further, the activity change, negative = inhibition in test [2] was 4.06%. Moreover, in test [3], the activity, negative = inhibition was -7.54%. Moreover, the Potency result in test [5] and in test [6] was “inactive” throughout. The result in test [7] was inactive.
`Cc1cccc(CNc2cc(-c3ccccc3C)ncn2)c1`: the Potency was more than 11.4 µM in test [1], more than 46 µM in test [10], more than 46 µM in [4] and 44.7 µM (active) in [14]. Moreover, in [2], the activity change, negative = inhibition was 13.4%. For the same compound, the activity, negative = inhibition in test [3] was -8.32%. Further, the Potency result in test [5] and in test [11] was “inactive” in each case. Also, in test [12], the activation was 16.7%. Further, the compound was called inactive in [13] and in test [7].
Turning to `CS(=O)(=O)N1CCC2(CCN(Cc3ccc(C#N)cc3)CC2)CC1`, the Potency in [1] was more than 11.4 µM. Further, the activity change, negative = inhibition in [2] was 3.08%. The activity, negative = inhibition in test [3] is 3.96%. Besides, the Potency entry in [5] and in test [6] was “inactive” each time. Moreover, the result in [7] was inactive.
Turning to `Cn1cccc1C(=O)N1CCC2(CCCN(Cc3nccs3)C2)CC1`, the Potency in test [1] was more than 11.4 µM; in [4] it was more than 46 µM. The activity change, negative = inhibition in test [2] is -3.56%. In test [3], the activity, negative = inhibition is -8.95%. The Potency entry in test [5] and in [6] was “inactive” in each case. The outcome in [7] was inactive.
Take `N#Cc1ccc(CN2CCCC3(CCN(C(=O)c4cnccn4)CC3)C2)cc1`: the Potency in test [1] was more than 11.4 µM; in [4] it was more than 46 µM. The activity change, negative = inhibition in test [2] was -6.06%. For the same compound, the activity, negative = inhibition in [3] is -1.62%. The Potency result in test [5] and in test [6] was “inactive” in each case. Besides, the activation in test [12] is -10.7%. In test [7], the outcome was inactive.
On to `COc1ccc(C(=O)N2CCC3(CCCN(Cc4nccs4)C3)CC2)cc1`, for which the Potency was more than 11.4 µM in test [1] and more than 46 µM in test [4]. In addition, in test [2], the activity change, negative = inhibition is -4.03%. For the same compound, the activity, negative = inhibition in test [3] was -4.62%. Also, the Potency result in [5], in [6] and in [15] was “inactive” each time. For the same compound, the outcome in test [7] was inactive.
